Results on ten molecules are retold here after PubChem BioAssay (NCI).

Assay [1] can be described thus: NCI Yeast Anticancer Drug Screen. Data for the rad50 strain (AID 155).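 Further: 0% = growth of vehicle-only cultures of the same strain.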 Particulars: S. cerevisiae rad50 strain growth inhibition, active compounds read high. Summed up: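 Yeast carrying a defined DNA repair defect were exposed to test compounds, and growth was compared with vehicle-treated controls to give percent inhibition.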
Assay [2] can be described thus: NCI Yeast Anticancer Drug Screen. Data for the mec2-1 strain (AID 157). Particulars: S. cerevisiae mec2-1 strain, active compounds read high. Summed up: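 Yeast mec2-1 mutant treated with compound. Readout: growth inhibition vs vehicle controls.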
A short description of assay [3]: NCI Yeast Anticancer Drug Screen. Data for the sgs1 mgt1 strain (AID 161).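 Further: 0% = growth of cultures given vehicle only.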 The note with it: S. cerevisiae sgs1 mgt1 strain, active compounds read high. The essentials: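 Mutant yeast exposed to compound; growth scored against vehicle-only wells.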
Assay [4] can be described thus: NCI Yeast Anticancer Drug Screen. Data for the cln2 rad14 strain (AID 165).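 Further: 0% = growth equal to vehicle treated cultures.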 The note with it: S. cerevisiae cln2 rad14 strain, active compounds read high. Summed up: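 cln2 rad14 yeast strain; compound exposure; growth inhibition read vs vehicle controls.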
The nature of assay [5]: NCI Yeast Anticancer Drug Screen. Data for the bub3 strain (AID 167). The note with it: S. cerevisiae bub3 mutant strain, active compounds read high. The essentials: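 Compounds were applied to a genetically altered yeast strain carrying a cell-cycle control defect. Growth inhibition was scored against vehicle-treated controls.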
Assay [6] in a line: NCI Yeast Anticancer Drug Screen. Data for the mlh1 rad18 strain (AID 175). The note with it: S. cerevisiae mlh1 rad18 strain growth inhibition, active compounds read high. The essentials:
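Yeast w/ defined DNA-repair lesions; compound exposure; growth vs vehicle controls → % inhibition.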

Where [7] appears, read: at 5.0 µM (retest, dose inferred, filed as 0.5).
Where [8] appears, read: at 50.0 µM (retest, dose inferred, filed as 5.0).

Compounds without any hit were thinned out: in the full panel of roughly 79,000, 15% have a hit. Values without a mark were called inactive. Activity calls are given as the source filed them. No stated cut-off is given here; in the data, active means growth inhibition above about 70%; inactive means the rest.

In the case of `COc1ccc2sc3c(C)ccc(NCC4CCCN5CCCCC45)c3c(=O)c2c1` (centres undefined), the growth inhibition is 42% in assay [1] (setting [7]); 81% (active) in assay [1] (setting [8]); 97.2% (active) in assay [1] (at 50.0 µM); 12% in assay [2] (setting [7]); 88% (active) in assay [2] (setting [8]); 99.6% (active) in assay [2] (at 50.0 µM). In addition, the growth inhibition was 32% in assay [3] (setting [7]); 76% (active) in assay [3] (setting [8]); 99.3% (active) in assay [3] (at 50.0 µM); 16% in assay [4] (setting [7]); 85% (active) in assay [4] (setting [8]); 99.2% (active) in assay [4] (at 50.0 µM). In addition, the growth inhibition was 21% in assay [5] (setting [7]); 92% (active) in assay [5] (setting [8]); 99.5% (active) in assay [5] (at 50.0 µM); 27% in assay [6] (setting [7]); 81% (active) in assay [6] (setting [8]); 99.4% (active) in assay [6] (at 50.0 µM).
Take `Cc1cc(Cl)n2c(nc3ccccc32)c1C#N`: the growth inhibition in assay [1] (setting [7]) is 13%; in assay [1] (setting [8]), 90% (active); in assay [1] (at 50.0 µM), 98.2% (active); in assay [2] (setting [7]), 23%; in assay [2] (setting [8]), 97% (active); in assay [2] (at 50.0 µM), 98.5% (active). The growth inhibition in assay [3] (setting [7]) is 16%; in assay [3] (setting [8]), 94% (active); in assay [3] (at 50.0 µM), 99% (active); in assay [4] (setting [7]), 2%; in assay [4] (setting [8]), 89% (active); in assay [4] (at 50.0 µM) it was 96.8% (active). Also, the growth inhibition in assay [5] (setting [7]) is 18%; in assay [5] (setting [8]), 92% (active); in assay [5] (at 50.0 µM) it was 98% (active); in assay [6] (setting [7]), 28%; in assay [6] (setting [8]), 94% (active); in assay [6] (at 50.0 µM), 98.3% (active).
`N#CC1=CN(Cc2ccccc2)C(C#Cc2ccccc2)C=C1` (centres undefined): the growth inhibition in assay [1] (setting [7]) is 1%; in assay [1] (setting [8]), -1%; in assay [1] (at 50.0 µM) it was 58.9%; in assay [2] (setting [7]) it was -1%; in assay [2] (setting [8]), 9%; in assay [2] (at 50.0 µM), 88.2% (active). The growth inhibition in assay [3] (setting [7]) is 2%; in assay [3] (setting [8]) it was 8%; in assay [3] (at 50.0 µM), 82.2% (active); in assay [4] (setting [7]), -2%; in assay [4] (setting [8]), -7%; in assay [4] (at 50.0 µM) it was 15.4%. The growth inhibition in assay [6] (setting [7]) is -2%; in assay [6] (setting [8]), 4%; in assay [6] (at 50.0 µM) it was 83.2% (active).
On to `CCOC(=O)CCC(=O)Oc1ccc2c(c1OC(=O)CCC(=O)OCC)C(=O)c1ccccc1C2=O`, for which the growth inhibition was 25% in assay [1] (setting [7]); 97% (active) in assay [1] (setting [8]); 87.5% (active) in assay [1] (at 50.0 µM); 11% in assay [2] (setting [7]); 97% (active) in assay [2] (setting [8]); 78.8% (active) in assay [2] (at 50.0 µM). For the same molecule, the growth inhibition is 50% in assay [3] (setting [7]); 98% (active) in assay [3] (setting [8]); 83% (active) in assay [3] (at 50.0 µM); 13% in assay [4] (setting [7]); 97% (active) in assay [4] (setting [8]); 66% in assay [4] (at 50.0 µM). Besides, the results for the growth inhibition in assay [6] (setting [7]), in assay [6] (setting [8]) and in assay [6] (at 50.0 µM) were 22%, 97% (active) and 95% (active), respectively.
For the molecule `O=C(Nc1cccc(C(F)(F)F)c1)c1cc(Br)cc(Br)c1O`, the growth inhibition in assay [1] (setting [7]) is 38%; in assay [1] (setting [8]), 87% (active); in assay [1] (at 50.0 µM), 83.2% (active); in assay [2] (setting [7]), 37%; in assay [2] (setting [8]), 80% (active); in assay [2] (at 50.0 µM) it was 62.6%. Also, the growth inhibition is 44% in assay [3] (setting [7]); 85% (active) in assay [3] (setting [8]); 77% (active) in assay [3] (at 50.0 µM); 45% in assay [4] (setting [7]); 75% (active) in assay [4] (setting [8]); 67.5% in assay [4] (at 50.0 µM). Also, the figures for the growth inhibition in assay [6] (setting [7]), in assay [6] (setting [8]) and in assay [6] (at 50.0 µM) were 52%, 95% (active) and 64.1%, respectively.
Take `CC(C)C(=O)/C=C/c1ccc(Cl)cc1Cl`: the growth inhibition in assay [1] (setting [7]) is -8%; in assay [1] (setting [8]), 46%; in assay [1] (at 50.0 µM) it was 69.8%; in assay [2] (setting [7]) it was -10%; in assay [2] (setting [8]), 48%; in assay [2] (at 50.0 µM), 71.8% (active). Moreover, the growth inhibition is -16% in assay [3] (setting [7]); 31% in assay [3] (setting [8]); 69.6% in assay [3] (at 50.0 µM); 12% in assay [4] (setting [7]); 36% in assay [4] (setting [8]); 52.5% in assay [4] (at 50.0 µM). Moreover, the growth inhibition in assay [5] (setting [7]) was -32%; in assay [5] (setting [8]) it was 54%; in assay [5] (at 50.0 µM) it was 69.4%; in assay [6] (setting [7]), -5%; in assay [6] (setting [8]) it was 48%; in assay [6] (at 50.0 µM), 40.3%.
As for `[N-]=[N+]=NC1=C(C(=O)c2ccccc2)C(=O)c2cccc3cccc1c23`, the growth inhibition in assay [1] (setting [7]) was 13%; in assay [1] (setting [8]) it was 18%; in assay [1] (at 50.0 µM), 32.7%; in assay [2] (setting [7]), 6%; in assay [2] (setting [8]), 27%; in assay [2] (at 50.0 µM), 20.4%. For the same molecule, the growth inhibition is 18% in assay [3] (setting [7]); 30% in assay [3] (setting [8]); 37% in assay [3] (at 50.0 µM); 6% in assay [4] (setting [7]); 17% in assay [4] (setting [8]); 35.2% in assay [4] (at 50.0 µM). For the same molecule, the growth inhibition in assay [5] (setting [7]) is 8%; in assay [5] (setting [8]), 40%; in assay [5] (at 50.0 µM), 25.4%; in assay [6] (setting [7]), 4%; in assay [6] (setting [8]), 29%; in assay [6] (at 50.0 µM), 70% (active).
Take `O=CNC(CCCC(=O)O)Cc1cc2ccccc2c2ccccc12` (centres undefined): the growth inhibition is 5% in assay [1] (setting [7]); 17% in assay [1] (setting [8]); 94.5% (active) in assay [1] (at 50.0 µM); 13% in assay [2] (setting [7]); 31% in assay [2] (setting [8]); 95% (active) in assay [2] (at 50.0 µM). Also, the growth inhibition in assay [3] (setting [7]) is 5%; in assay [3] (setting [8]), 11%; in assay [3] (at 50.0 µM) it was 95.6% (active); in assay [4] (setting [7]), 7%; in assay [4] (setting [8]), 22%; in assay [4] (at 50.0 µM), 93.7% (active). The growth inhibition was -3% in assay [6] (setting [7]), 9% in assay [6] (setting [8]) and 94.5% (active) in assay [6] (at 50.0 µM).
In the case of `O=C1CCCC2c3ccccc3NC12` (centres undefined), the growth inhibition in assay [1] (setting [7]) was -147%; in assay [1] (setting [8]), -137%; in assay [1] (at 50.0 µM), 1.85%; in assay [2] (setting [7]), -50%; in assay [2] (setting [8]), -57%; in assay [2] (at 50.0 µM) it was 34.6%. In addition, the growth inhibition in assay [3] (setting [7]) is -64%; in assay [3] (setting [8]), -64%; in assay [3] (at 50.0 µM) it was -2%; in assay [4] (setting [7]), -51%; in assay [4] (setting [8]), -56%; in assay [4] (at 50.0 µM), 78.7% (active). The growth inhibition was -139% in assay [6] (setting [7]), -111% in assay [6] (setting [8]) and 9.5% in assay [6] (at 50.0 µM).
Turning to `CN(C)C1CCC2C3CCC4=CC(=O)CCC4(C)C3CCC21C` (centres undefined), the growth inhibition is 2% in assay [1] (setting [7]); 28% in assay [1] (setting [8]); 77.1% (active) in assay [1] (at 50.0 µM); 17% in assay [2] (setting [7]); 21% in assay [2] (setting [8]); 48% in assay [2] (at 50.0 µM). For the same molecule, the growth inhibition in assay [3] (setting [7]) is 8%; in assay [3] (setting [8]), 39%; in assay [3] (at 50.0 µM), 69.5%; in assay [4] (setting [8]), 55%; in assay [4] (at 50.0 µM) it was 47.1%; in assay [5] (setting [7]) it was 2%. Also, the growth inhibition is -63% in assay [5] (setting [8]); 40% in assay [5] (at 50.0 µM); 2% in assay [6] (setting [7]); 35% in assay [6] (setting [8]); 51.7% in assay [6] (at 50.0 µM).
